The record followed here is PubChem BioAssay (NCATS).

A short description of assay [1]: qHTS of pediatric cancer cell lines to identify multiple opportunities for drug repurposing: Primary screen for DAOY cells (AID 1347090). Also: nearly all actives have a fitted effect of over 55% in size. Also: potency is read from the fitted curve at half-maximal effect. Put shortly:
(§1)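 Eight- or eleven-point concentration series, 48 h treatment at 37 degrees C in growth media; readout CellTiter-Glo luminescence. Potency and efficacy were taken from the concentration-response curves.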
On the technique in general: In qHTS, concentration-response curves come from the screen itself.

Assay [2] can be described thus: qHTS of pediatric cancer cell lines to identify multiple opportunities for drug repurposing: Primary screen for SJ-GBM2 cells (AID 1347091). Also: potency is read from the fitted curve at half-maximal effect. A digest of the protocol: as §1
Assay [3] can be described thus: qHTS of pediatric cancer cell lines to identify multiple opportunities for drug repurposing: Primary screen for A673 cells (AID 1347092). Also: nearly all actives have a fitted effect of over 45% in size. Also: potency is read from the fitted curve at half-maximal effect. Put shortly:
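Cells are plated, rested 5 h, dosed by pintool, incubated 48 h, then lysed with CellTiter-Glo and read by luminescence. DMSO is the neutral control; bortezomib at 2.3 uM final is the positive control.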

The nature of assay [4]: qHTS of pediatric cancer cell lines to identify multiple opportunities for drug repurposing: Primary screen for SK-N-MC cells (AID 1347093). Also: potency is read from the fitted curve at half-maximal effect. Put shortly:
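Metabolically active cells were quantified by ATP-dependent luminescence (CellTiter-Glo, 15 min at room temperature) following 48 h treatment. Cells had been plated at 500-1,000 per well and settled for 5 h beforehand.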

A short description of assay [5]: qHTS of pediatric cancer cell lines to identify multiple opportunities for drug repurposing: Primary screen for BT-37 cells (AID 1347094). Also: potency is read from the fitted curve at half-maximal effect. Put shortly: (§2)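 500-1,000 cells/well; 5 h pre-incubation 37 °C/5% CO2; compound pinned; 48 h; CellTiter-Glo, 15 min RT; luminescence. MIPE 11-pt from 0.78 nM, NPC 8-pt from 0.59 nM final. Bortezomib 2.3 µM final as positive control.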

Assay [6] is described as follows: qHTS of pediatric cancer cell lines to identify multiple opportunities for drug repurposing: Primary screen for NB-EBc1 cells (AID 1347095). Also: potency is read from the fitted curve at half-maximal effect. Put shortly:
as §2

Assay [7] can be described thus: qHTS of pediatric cancer cell lines to identify multiple opportunities for drug repurposing: Primary screen for SK-N-SH cells (AID 1347098). Also: nearly all actives have a fitted effect of over 65% in size. Also: potency is read from the fitted curve at half-maximal effect. Put shortly:
(§3)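 Cells (500-1,000/well) rested 5 h, then received compounds for 48 h; metabolically active cells were measured by CellTiter-Glo luminescence. Final concentrations spanned up to 46 µM (MIPE, 11-point) or 0.59 nM-46 µM (NPC, 8-point) in primary screens, 11-point in follow-ups.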

Assay [8] in a line: qHTS of pediatric cancer cell lines to identify multiple opportunities for drug repurposing: Primary screen for NB1643 cells (AID 1347099). Also: nearly all actives have a fitted effect of over 50% in size. Also: potency is read from the fitted curve at half-maximal effect. Put shortly: as §2
A short description of assay [9]: qHTS of pediatric cancer cell lines to identify multiple opportunities for drug repurposing: Primary screen for OHS-50 cells (AID 1347103). Also: nearly all actives have a fitted effect of over 40% in size. Also: potency is read from the fitted curve at half-maximal effect. Put shortly: as §3
A short description of assay [10]: qHTS of pediatric cancer cell lines to identify multiple opportunities for drug repurposing: Primary screen for RD cells (AID 1347104). Also: nearly all actives have a fitted effect of over 55% in size. Also: potency is read from the fitted curve at half-maximal effect. Put shortly:
as §2

Assay [11] is described as follows: qHTS of pediatric cancer cell lines to identify multiple opportunities for drug repurposing: Primary screen for Rh41 cells (AID 1347108). Also: nearly all actives have a fitted effect of over 70% in size. Also: potency is read from the fitted curve at half-maximal effect. Put shortly:
as §2

Assay [12] in a line: qHTS of pediatric cancer cell lines to identify multiple opportunities for drug repurposing: Confirmatory screen for NB1643 cells (AID 1347109). Also: nearly all actives have a fitted effect of over 45% in size. Also: potency is read from the fitted curve at half-maximal effect. A digest of the protocol: (§4)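 Cells (500-1,000/well) in growth media were settled 5 h at 37 degrees C, then given compounds for 48 h. Viability was read as CellTiter-Glo luminescence. Primary runs used MIPE at 11 points (0.78 nM-46 µM) and NPC at 8 points (0.59 nM-46 µM); follow-ups used 11 points.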

Assay [13] in a line: qHTS of pediatric cancer cell lines to identify multiple opportunities for drug repurposing: Primary screen for U-2 OS cells (AID 1347096). Also: nearly all actives have a fitted effect of over 50% in size. Also: potency is read from the fitted curve at half-maximal effect. A digest of the protocol:
as §4

A short description of assay [14]: qHTS of pediatric cancer cell lines to identify multiple opportunities for drug repurposing: Primary screen for LAN-5 cells (AID 1347100). Also: potency is read from the fitted curve at half-maximal effect. A digest of the protocol: as §4
The nature of assay [15]: qHTS of pediatric cancer cell lines to identify multiple opportunities for drug repurposing: Primary screen for BT-12 cells (AID 1347101). Also: nearly all actives have a fitted effect of over 25% in size. Also: potency is read from the fitted curve at half-maximal effect. A digest of the protocol:
as §3

Assay [16] can be described thus: qHTS of pediatric cancer cell lines to identify multiple opportunities for drug repurposing: Primary screen for Rh18 cells (AID 1347102). Also: nearly all actives have a fitted effect of over 65% in size. Also: potency is read from the fitted curve at half-maximal effect. Put shortly: as §4
Assay [17] can be described thus: qHTS of pediatric cancer cell lines to identify multiple opportunities for drug repurposing: Primary screen for MG 63 (6-TG R) cells (AID 1347105). Also: nearly all actives have a fitted effect of over 50% in size. Also: potency is read from the fitted curve at half-maximal effect. A digest of the protocol: as §2
Assay [18] in a line: qHTS of pediatric cancer cell lines to identify multiple opportunities for drug repurposing: Primary screen for control Hh wild type fibroblast cells (AID 1347106).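 Also: series mostly up to about 46 µM; a drop in luminescence marks cytotoxicity and a rise apparent proliferation; nearly all actives have a fitted effect of over 55% in size.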 A digest of the protocol:
as §4

A short description of assay [19]: qHTS of pediatric cancer cell lines to identify multiple opportunities for drug repurposing: Primary screen for Rh30 cells (AID 1347107). Also: nearly all actives have a fitted effect of over 75% in size. Also: potency is read from the fitted curve at half-maximal effect. A digest of the protocol: as §4
Assay [20] is described as follows: qHTS of pediatric cancer cell lines to identify multiple opportunities for drug repurposing: Primary screen for Saos-2 cells (AID 1347097). Also: nearly all actives have a fitted effect of over 40% in size. Also: potency is read from the fitted curve at half-maximal effect. Put shortly: as §2

Records with an inconclusive call do not appear. A number with no mark means an inactive call. Active and inactive are the calls of the source. Calls follow the shape of the dose curve; as a rule, active = well fitted curve in the direction sought with a large enough effect; inconclusive = small, poorly fitted or top-dose-only effect, or another doubt; inactive = no such curve, though single readings can be large; an effect the other way counts as inactive or inconclusive.

For the compound `CCNC(=O)c1noc(-c2cc(C(C)C)c(O)cc2O)c1-c1ccc(CN2CCOCC2)cc1`, the Potency in assay [1] was 0.235 µM (active); in assay [2], 0.332 µM (active); in assay [3], 0.148 µM (active); in assay [4], 0.0526 µM (active); in assay [5], 0.137 µM (active); in assay [6] it was 0.296 µM (active). For the same compound, the Potency in [7] is 0.152 µM (active); in assay [8], 0.105 µM (active); in [9] it was 0.153 µM (active); in assay [10] it was 0.235 µM (active); in [11], 0.148 µM (active); in assay [12], 0.0737 µM (active).

As for `CCN1C[C@H](C)n2c(c(O)c3c(=O)n(Cc4ccc(F)c(Cl)c4)nc(C(=O)NC)c32)C1=O`, the Potency entry in assay [1], in assay [2], in assay [3], in assay [4], in [5] and in [6] was “inactive” in each case. The Potency entry in assay [13], in assay [7], in assay [8], in assay [14], in assay [15] and in assay [16] was “inactive” each time. Moreover, the Potency result in assay [9], in assay [10], in assay [17], in [18] and in [19] was “inactive” each time.

Consider `OC[C@H]1O[C@@H](O[C@H]2[C@@H](O)[C@@](O)(CO)O[C@@H]2CO)[C@H](O)[C@@H](O)[C@@H]1O`, for which the Potency result in [1], in assay [2], in assay [3], in assay [4], in assay [5] and in assay [6] was “inactive” in each case. The Potency result in assay [13], in [20], in assay [15], in [16], in assay [9] and in assay [10] was “inactive” in each case. Further, the Potency entry in assay [17], in assay [19] and in [11] was “inactive” each time.

For `CS(=O)(=O)c1ccc(C2=C(c3ccccc3)C(=O)OC2)cc1`, the Potency result in [1], in [2], in [3], in assay [4], in assay [5] and in assay [13] was “inactive” throughout. The Potency entry in assay [20], in [14], in assay [15], in assay [16], in assay [9] and in [10] was “inactive” in each case. Moreover, the Potency result in assay [17], in assay [18] and in assay [19] was “inactive” throughout.

Regarding `Cc1ccc2c(=O)c3cccc(CC(=O)O)c3oc2c1C`, the Potency in assay [1] was 14.8 µM (active); in assay [3], 9.35 µM (active); in assay [4], 16.6 µM (active); in assay [7], 24.1 µM (active); in [8], 14.8 µM (active); in assay [10], 29.6 µM (active). Besides, in assay [17], the Potency was 23.5 µM (active). The Potency result in [2], in assay [13], in assay [15], in [16], in [9] and in assay [18] was “inactive” in each case. In assay [19], the Potency entry was “inactive”.

For the compound `N=C1SC(=Cc2ccc(-c3ccc4c(c3)C(=O)NC4=O)o2)C(=O)N1c1ccc(Br)cc1`, the Potency entry in assay [1], in [3], in [4], in assay [13], in assay [20] and in [7] was “inactive” throughout. The Potency entry in [15], in [10], in assay [17], in assay [18] and in [19] was “inactive” each time. In addition, the Potency is 2.64 µM (active) in assay [2] and 3.72 µM (active) in assay [6].

`CNC(=O)[C@H](CC1=CN=C2C=CCC=C12)NC(=O)[C@@H](CC(=O)NO)CC(C)C`: the Potency in assay [1] was 0.0296 µM (active); in assay [3], 0.0469 µM (active); in [4], 0.0059 µM (active); in assay [5] it was 0.685 µM (active); in [7] it was 1.21 µM (active); in assay [15] it was 0.344 µM (active). Moreover, the results for the Potency in assay [9], in assay [10] and in assay [17] were 1.37 µM (active), 1.18 µM (active) and 9.35 µM (active), respectively. Besides, the Potency entry in assay [2], in [13], in assay [16], in assay [18] and in assay [19] was “inactive” in each case.

As to `CO[C@H]1O[C@@H]2O[C@@]3(C)CC[C@@H]4[C@@H](C)CC[C@@H]([C@H]1C)[C@@]24OO3`, the Potency entry in assay [1], in assay [2], in assay [3], in assay [13], in assay [7] and in assay [17] was “inactive” each time. Moreover, the Potency entry in assay [18] and in assay [11] was “inactive” each time. Moreover, the Potency in assay [4] was 5.26 µM (active); in [14], 20.9 µM (active).

For `CN1N=C(N)c2cn([C@@H]3O[C@H](COP(=O)(O)O)[C@@H](O)[C@@H]3O)c3ncnc1c23`, the Potency in assay [1] is 14.8 µM (active); in [2] it was 7.43 µM (active); in assay [3], 3.72 µM (active); in assay [4], 0.0042 µM (active); in [6], 1.66 µM (active); in assay [8] it was 16.6 µM (active). Also, the values for the Potency in [14], in [9] and in assay [11] were 0.166 µM (active), 0.193 µM (active) and 2.35 µM (active), respectively.

In the case of `COC(=O)N1CCN(Cc2cccc(NC(=O)Nc3ccc(C)nc3)c2F)CC1`, the Potency entry in assay [1], in [2], in [3], in [4], in assay [5] and in assay [13] was “inactive” throughout. The Potency result in [20], in assay [7], in assay [16], in [10] and in assay [17] was “inactive” throughout.

Turning to `CN1CCC(COc2cnc(-c3cccc(Cn4nc(-c5cccc(C#N)c5)ccc4=O)c3)nc2)CC1`, the Potency in assay [1] was 23.5 µM (active); in assay [2], 0.0083 µM (active); in assay [3] it was 0.148 µM (active); in assay [4], 0.148 µM (active); in assay [7] it was 24.1 µM (active); in [10], 4.69 µM (active). Also, in [17], the Potency was 0.743 µM (active). Besides, the Potency result in assay [5], in [13], in assay [20], in assay [8], in [15] and in assay [16] was “inactive” each time. Further, in assay [19], the Potency entry is “inactive”.

Regarding `CC1C(=O)OC2C(O)C34C5CC(C(C)(C)C)C36C(OC(=O)C6O)OC4(C(=O)O5)C12O` (stereo not given), the Potency entry in assay [1], in assay [2], in [13], in [20], in [16] and in assay [9] was “inactive” in each case. In addition, the Potency entry in assay [17], in [18], in [19] and in assay [12] was “inactive” each time. In addition, the Potency is 18.7 µM (active) in assay [3], 29.6 µM (active) in [4], 14.8 µM (active) in assay [6] and 20.9 µM (active) in assay [14].

As to `Nc1ccc(-c2ccc3ncc4ccc(=O)n(-c5cccc(C(F)(F)F)c5)c4c3c2)cn1`, the Potency in assay [1] was 0.0074 µM (active); in assay [2] it was 0.003 µM (active); in assay [3], 0.003 µM (active); in assay [4] it was 0.0001 µM (active); in assay [5] it was 0.0109 µM (active); in [13], 1.48 µM (active). Further, the Potency in [20] is 0.148 µM (active); in assay [8] it was 0.418 µM (active); in assay [14], 0.0296 µM (active); in assay [15], 3.43 µM (active); in assay [16], 0.148 µM (active); in assay [9], 0.0069 µM (active). Moreover, the Potency was 0.235 µM (active) in assay [10]; 0.0009 µM (active) in assay [17]; 1.66 µM (active) in assay [19]; 0.0264 µM (active) in [11]; 0.369 µM (active) in assay [12].
